The source of these data is PubChem BioAssay AID1645851 (National Center for Advancing Translational Sciences (NCATS), 2021).

SMILES strings stand for the structures. About 1,200 (0.86%) of roughly 140,000 compounds were called active. The entries come from a sample that favours actives as a whole. Unmarked numbers belong to inactive results. No stated cut-off is given here; in the data, active means activity change below about -25%; inactive means the rest.
On the % scale 0 is the no-effect control and ±100 the full control effect.

This test deals with Inositol hexakisphosphate kinase 1 (Homo sapiens) (UniProt Q92551). Description: Primary qHTS assay for small molecule inhibitors of Inositol hexaphosphate kinase 1 (IP6K1). Further: series mostly up to about 58 µM. To be noted: ADP-Glo luminescence, 2 h, active compounds read low. The source says: Assay Provider: Huijun Wei, M.S., Ph.D. School of Medicine, Johns Hopkins University, Baltimore, MD Inositol hexakisphosphate kinases (IP6Ks) catalyze pyrophosphorylation of inositol hexakisphosphate (IP6) into inositol 5-diphospho-1,2,3,4,6-pentakisphosphate (IP7), which is involved in numerous areas of cell physiology including glucose homeostasis, blood coagulation and neurological development. Inhibition of IP6Ks may be effective for the treatment of Type II diabetes, thrombosis, and psychiatric disorders. We performed a quantitative high throughput screen (qHTS) of 158,410 compounds for IP6K1 inhibitors using ankinase activity ADP-Glo Max assay. […] Medicinal chemistry SAR efforts in three chemical series identified potent IP6K1 inhibitors, which were further validated in an orthogonal LC-MS IP7 analysis.
Chain of Inositol hexakisphosphate kinase 1 (Homo sapiens) (Q92551 whole entry, looked up): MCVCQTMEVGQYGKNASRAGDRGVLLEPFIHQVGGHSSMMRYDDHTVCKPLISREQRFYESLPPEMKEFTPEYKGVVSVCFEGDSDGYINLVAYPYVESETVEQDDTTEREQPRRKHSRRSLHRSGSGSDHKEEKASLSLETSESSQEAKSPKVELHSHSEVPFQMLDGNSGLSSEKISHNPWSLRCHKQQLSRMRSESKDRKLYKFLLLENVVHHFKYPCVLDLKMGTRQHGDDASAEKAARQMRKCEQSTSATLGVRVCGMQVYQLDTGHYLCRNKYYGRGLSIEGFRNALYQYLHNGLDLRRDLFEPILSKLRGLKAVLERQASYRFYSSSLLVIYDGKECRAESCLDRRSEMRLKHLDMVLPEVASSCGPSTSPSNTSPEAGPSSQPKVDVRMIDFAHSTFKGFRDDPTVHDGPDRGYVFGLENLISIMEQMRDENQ
PROTOCOL TABLE SEQUENCE No. (e.g., 1, 2, 3, etc.); […] (e.g., Cells, Incubation, Reagent, etc.); VALUE and DESCRIPTION. 1. Reagent, 3 uL of 1.3 mM ATP and 130 uM IP6 mixture in assay buffer was dispensed to a white, 1536-well assay plate. 2. Compound, 23 nL of compounds of the top two doses (57.5 uM and 19.1 uM final concentration) of the libraries were dispensed into the mixture using the Kalypsis pintool. 3. Reagent, 1 uL of 2.4 uM IP6K1 was dispensed to the assay plates. 4. Incubation, 2 hr incubation at room temperature. 5. Reagent, 2 uL of ADP-Glo reagent was added to the wells. 6. Incubation, 1 hr incubation at room temperature. 7. Reagent, 4 uL or ADP-Glo substate was added to the wells. 8. Incubation, 45 min incubation at room temperature. 9. Detection, luminescence signal was detected using the ViewLux microplate imager (PerkinElmer).
Background: In qHTS, concentration-response curves come from the screen itself.
For the molecule `Oc1ccc2c3c1O[C@H]1c4[nH]c5c(N=C=S)cccc5c4C[C@@]4(O)[C@@H](C2)N(CC2CC2)CC[C@]314`, the activity change is -97.1% (active).
The result for `NC(=O)[C@@H](CC1CC1)[C@@H](CCC(F)(F)F)C(=O)N[C@H]1N=C(c2ccccc2)c2cccc(F)c2NC1=O` reads 10.6%; that for `CO[C@]12CC[C@@]3(C[C@@H]1[C@](C)(O)C(C)(C)C)[C@@H]1Cc4ccc(O)c5c4[C@@]3(CCN1CC1CC1)[C@H]2O5`, 0.147%; that for `C/C=C(\C)C(O)C(C)/C=C(C)/C=C/C/C(C)=C/Cc1nc(OC)c(OC)c(O[C@@H]2O[C@@H](C)[C@H](O)[C@@H](O)[C@H]2O)c1C` (stereo not given in full), -8.45%.
For `C[C@@H]1C[C@@H](O)[C@]2(O)O[C@@H]3C[C@@]4(C=O)C(CC[C@@H]5C4CC[C@]4(C)[C@@H](C6=CC(=O)OC6)CC[C@]54O)C[C@H]3O[C@@H]2O1` (stereo not given in full), the activity change was 17.6%.
